Data published in PubChem BioAssay AID1159580 (chemical genetic matrix, 2015).
The whole screen tested about 5,500 compounds, of which about 2,000 (36%) were called active. About 18% were inconclusive and are not listed. Rule as the data show it: active = normalized growth mostly below about 0.91 (no sharp cut-off); inconclusive = no clear call, values can overlap the other calls; inactive = mostly above about 0.92. This is one part of the list.

Assay: chemical genetic growth profiling, strain panel (AID 1159580);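 also: tested at 20 µM; growth read once vehicle control cultures reached saturation at 30 °C; 1 = growth at the plate median or of vehicle wells; lower values mean less growth of the strain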
Conditions: growth OD

Measured: normalized growth

CC1=C(C(=O)O)N2C(=O)[C@@H](NC(=O)[C@H](N)C3=CCC=CC3)C2SC1 (some centres not stated)
inactive: S. cerevisiae deletion strains, locus YJR066W, strain TOR1, hits give low values 0.974 | S. cerevisiae deletion strains, locus YKL009W, strain mrt4, hits give low values 1 | S. cerevisiae deletion strains, locus YKL068W, hits give low values 0.979 | S. cerevisiae deletion strains, locus YKL085W, strain MDH1 (second series), hits give low values 0.978 | S. cerevisiae deletion strains, locus YKL085W, strain MDH1, hits give low values 0.978 | S. cerevisiae deletion strains, locus YKL160W, strain elf1, hits give low values 1 | S. cerevisiae deletion strains, locus YKR001C, strain vps1, hits give low values 0.994 | S. cerevisiae deletion strains, locus YKR026C, strain gcn3, hits give low values 1.02 | S. cerevisiae deletion strains, locus YKR091W, strain srl3, hits give low values 1.01 | S. cerevisiae deletion strains, locus YLL001W, strain dnm1, hits give low values 0.998 | S. cerevisiae deletion strains, locus YLL026W, hits give low values 1.02 | S. cerevisiae deletion strains, locus YLL041C, strain sdh2, hits give low values 1.02 | S. cerevisiae deletion strains, locus YLR027C, strain aat2, hits give low values 1.02 | S. cerevisiae deletion strains, locus YLR039C, strain RIC1, hits give low values 0.983 | S. cerevisiae deletion strains, locus YLR058C, strain SHM2, hits give low values 0.974 | S. cerevisiae deletion strains, locus YLR102C, strain apc9, hits give low values 1 | S. cerevisiae deletion strains, locus YLR113W, strain HOG1, hits give low values 0.968 | S. cerevisiae deletion strains, locus YLR221C, strain rsa3, hits give low values 1.02 | S. cerevisiae deletion strains, locus YLR258W, strain gsy2, hits give low values 1.03 | S. cerevisiae deletion strains, locus YLR262C, strain YPT6 (second series), hits give low values 1.04 | S. cerevisiae deletion strains, locus YLR262C, strain YPT6, hits give low values 0.924 | S. cerevisiae deletion strains, locus YLR268W, strain sec22, hits give low values 1 | S. cerevisiae deletion strains, locus YLR320W, strain mms22, hits give low values 1.01 | S. cerevisiae deletion strains, locus YLR330W, strain CHS5, hits give low values 0.986 | S. cerevisiae deletion strains, locus YLR342W, strain FKS1 (second series), hits give low values 1.03 | S. cerevisiae deletion strains, locus YLR342W, strain FKS1, hits give low values 1.01 | S. cerevisiae deletion strains, locus YLR357W, strain rsc2, hits give low values 1.04 | S. cerevisiae deletion strains, locus YLR370C, strain arc18, hits give low values 1.03 | S. cerevisiae deletion strains, locus YLR371W, strain rom2, hits give low values 0.999 | S. cerevisiae deletion strains, locus YLR384C, strain iki3, hits give low values 1.02 | S. cerevisiae deletion strains, locus YLR418C, strain cdc73, hits give low values 1.01 | S. cerevisiae deletion strains, locus YML016C, strain PPZ1, hits give low values 0.986 | S. cerevisiae deletion strains, locus YML032C, strain rad52, hits give low values 0.995 | S. cerevisiae deletion strains, locus YML120C, strain ndi1, hits give low values 1.02 | S. cerevisiae deletion strains, locus YML124C, strain tub3, hits give low values 0.995 | S. cerevisiae deletion strains, locus YMR058W, strain fet3, hits give low values 1.02 | S. cerevisiae deletion strains, locus YMR078C, strain ctf18, hits give low values 0.994 | S. cerevisiae deletion strains, locus YMR125W, strain sto1, hits give low values 0.996 | S. cerevisiae deletion strains, locus YMR129W, hits give low values 1.02 | S. cerevisiae deletion strains, locus YMR205C, strain PFK2, hits give low values 1.04 | S. cerevisiae deletion strains, locus YMR223W, strain ubp8, hits give low values 1.01 | S. cerevisiae deletion strains, locus YMR231W, strain pep5, hits give low values 1 | S. cerevisiae deletion strains, locus YMR263W, strain SAP30, hits give low values 1 | S. cerevisiae deletion strains, locus YMR307W, strain GAS1, hits give low values 0.933 | S. cerevisiae deletion strains, locus YNL067W, strain RPL9B, hits give low values 1.02 | S. cerevisiae deletion strains, locus YNL071W, strain lat1, hits give low values 1.02 | S. cerevisiae deletion strains, locus YNL153C, strain GIM3, hits give low values 1.02 | S. cerevisiae deletion strains, locus YNL183C, strain NPR1, hits give low values 0.933 | S. cerevisiae deletion strains, locus YNL209W, strain ssb2, hits give low values 1.03 | S. cerevisiae deletion strains, locus YNL233W, strain BNI4, hits give low values 1.03 | S. cerevisiae deletion strains, locus YNL248C, strain rpa49, hits give low values 1.05 | S. cerevisiae deletion strains, locus YNL250W, strain rad50, hits give low values 1 | S. cerevisiae deletion strains, locus YNL271C, strain bni1, hits give low values 1 | S. cerevisiae deletion strains, locus YNL298W, strain CLA4, hits give low values 0.999 | S. cerevisiae deletion strains, locus YNL307C, strain MCK1, hits give low values 0.995 | S. cerevisiae deletion strains, locus YNL322C, strain KRE1 (second series), hits give low values 1.01 | S. cerevisiae deletion strains, locus YNR049C, strain mso1, hits give low values 1.02 | S. cerevisiae deletion strains, locus YNR052C, strain pop2, hits give low values 0.996 | S. cerevisiae deletion strains, locus YOL012C, strain htz1 0.951 | S. cerevisiae deletion strains, locus YOL147C, strain pex11, hits give low values 0.997 | S. cerevisiae deletion strains, locus YOR001W, strain rrp6, hits give low values 1.02 | S. cerevisiae deletion strains, locus YOR061W, strain CKA2, hits give low values 0.968 | S. cerevisiae deletion strains, locus YOR069W, strain VPS5, hits give low values 0.976 | S. cerevisiae deletion strains, locus YOR070C, strain gyp1, hits give low values 1.02 | S. cerevisiae deletion strains, locus YOR080W, strain dia2, hits give low values 1.03 | S. cerevisiae deletion strains, locus YOR083W, strain WHI5, hits give low values 0.993 | S. cerevisiae deletion strains, locus YOR106W, strain vam3, hits give low values 1.04 | S. cerevisiae deletion strains, locus YOR136W, strain idh2, hits give low values 0.984 | S. cerevisiae deletion strains, locus YOR144C, strain elg1, hits give low values 0.995 | S. cerevisiae deletion strains, locus YOR184W, strain ser1, hits give low values 0.992 | S. cerevisiae deletion strains, locus YOR231W, strain MKK1, hits give low values 0.979 | S. cerevisiae deletion strains, locus YOR265W, strain rbl2, hits give low values 1.02 | S. cerevisiae deletion strains, locus YOR270C, strain vph1, hits give low values 1.07 | S. cerevisiae deletion strains, locus YOR290C, strain snf2, hits give low values 1.02 | S. cerevisiae deletion strains, locus YOR316C, strain cot1, hits give low values 0.991 | S. cerevisiae deletion strains, locus YPL051W, strain arl3, hits give low values 1.01 | S. cerevisiae deletion strains, locus YPL078C, strain atp4, hits give low values 1.02 | S. cerevisiae deletion strains, locus YPL106C, strain sse1, hits give low values 1.03 | S. cerevisiae deletion strains, locus YPL240C, strain hsp82, hits give low values 1.01 | S. cerevisiae deletion strains, locus YPL241C, strain CIN2, hits give low values 0.989 | S. cerevisiae deletion strains, locus YPL256C, strain CLN2, hits give low values 0.956 | S. cerevisiae deletion strains, locus YPR119W, strain clb2, hits give low values 0.995 | S. cerevisiae deletion strains, locus YPR141C, strain kar3, hits give low values 0.988 | S. cerevisiae deletion strains, locus YPR163C, strain tif3, hits give low values 0.995 | S. cerevisiae deletion strains, locus YPR167C, strain met16, hits give low values 0.998 | S. cerevisiae deletion strains, strain wtn01, hits give low values 1.04 | S. cerevisiae strains, strain wild type, hits give low values 0.985
